Rows were chosen to be rich in hits. Some 21% of all compounds tested hit in one or more screens of this group.
Shiga toxin inh – inhibitors of Shiga toxin in Vero cells; Vero cells, Shiga toxin protein synthesis inhibition reporter; inhibition, % at 38.7 µM; 9.2% of 290,000 active; AID 2315; in the data active = inhibition mostly above about 28%, no sharp cut-off; inactive = mostly below about 43%; note: 0% is about no effect
NS1 inh – blocks influenza NS1 protein function | Potency, µM (titrated, usually from 46.1 µM), without a hit: top-dose activity, positive = more growth | 0.4% of 270,000 active; calls by dose curve; note: potency is the fitted concentration of half-maximal effect; actives are rising curves; nearly all actives have a fitted effect of over 50% in size
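Compounds were scored for reversing the slow growth caused by influenza A NS1 in S. cerevisiae, measured by optical density at 600 nm. Assay medium contained 2% galactose at pH 6.0; NS1-free yeast of the same strain were the positive control.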
Pf growth 96h – P. falciparum growth inhibition at 96 hour, primary screen for plastid delayed-death inhibitors. P. falciparum luciferase reporter growth, 96 h. Potency, µM (highest dose often 28.7 µM), without a hit: at the highest dose activity change, negative = inhibition, most hits filed as inhibitors. 6.9% of 320,000 active. AID 504834; note: potency is the fitted concentration of half-maximal effect; % is set by controls: 0 for no effect and ±100 for the full control effect
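Two parasite generations (96 h, 37 C, 5% CO2) of compound exposure in infected erythrocytes (0.05% parasitemia, 2% hematocrit). Luciferase-reporter P. falciparum; decreased luminescence indicates inhibited growth, aimed at apicoplast-acting delayed death.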
Pf growth 48h – inhibits P. falciparum growth in the first generation, 48 h; Potency, µM (doses to about 28.7 µM), without a hit: top-dose activity change, negative = inhibition, most hits filed as inhibitors; 5.9% of 310,000 active; P. falciparum luciferase growth in erythrocytes, 48 h; note: potency is the fitted concentration of half-maximal effect; % is set by controls: 0 for no effect and ±100 for the full control effect
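Luciferase-expressing P. falciparum in infected erythrocytes (2% hematocrit, 0.1% parasitemia final) in RPMI 1640/0.5% Albumax were exposed to compound for 48 hours at 37 C, 5% CO2; growth read as luminescence.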
Cycloheximide cs – counter-screen for Shiga toxin inhibitors: cycloheximide protein synthesis inhibition; 12% of 300,000 active; cell reporter, cycloheximide protein synthesis inhibition counterscreen; max response, %; in the data active = max response mostly above about 13%, no sharp cut-off; inactive = mostly below about 14%; note: read at 38.3 µM for the half of the compounds with a filed dose; 0% is about no effect
* marks the source's active call; other numbers are inactive results; i = inactive; ? = inconclusive; . = no result given. Unless noted, calls come from the whole dose curve; as a rule, active = well fitted inhibition curve with a large enough effect; inconclusive = small, poorly fitted or top-dose-only effect, or another doubt; inactive = no such curve, though single readings can be large or run the other way.

SMILES | Shiga toxin inh | NS1 inh | Pf growth 96h | Pf growth 48h | Cycloheximide cs
O=C(Nc1ccc2c(c1)OCO2)N1CCOCC1 | 65.9* | -2.2% | . | 37.8% | 35.6*
Cc1cc(NC(=O)c2cc(-c3ccc4c(c3)OCO4)on2)n(-c2ccccc2)n1 | 26.0 | -2.3% | -4.1% | -1.6% | 8.3
Cc1ccc(S(=O)(=O)NNC(=O)c2sc3nc(C)cc(C)c3c2-n2cccc2)cc1 | -3.8 | -28.4% | 15.5% | -24.5% | -1.8
COc1ccc(N(C(=O)Cn2nnc(-c3ccccc3F)n2)C(C(=O)NCC2CCCO2)c2ccc(Cl)cc2)cc1 (stereo unspecified) | -5.4 | -1.7% | 41.9% | 0.3% | -1.7
Oc1cccc(Nc2nc(-c3ccccc3)nc3ccccc23)c1 | -6.0 | -9.8% | 39.1% | 5.5% | 6.0
CC1=C(C)C[C@@]23CCCN2C(=O)CCC[C@H]3C1 | i | . | . | . | 7.2
Cc1cc(Cl)ccc1NC(=S)NCc1ccc(F)cc1 | 15.1 | 4.5% | ? | ? | 6.6
Cc1cc(NCc2ccccn2)n2ncc(-c3ccccc3)c2n1 | 69.8* | -11.9% | -68.5% | 192.6% | 43.9*
NC(=S)N/N=C/c1c[nH]c2ccccc12 | 37.6 | 0.9% | 38.1% | 0.0% | 5.6
CS(=O)(=O)Nc1ccc(C2=NN(C(=O)c3ccco3)C(c3ccco3)C2)cc1 (stereo unspecified) | -15.4 | 6.0% | ? | ? | 1.8
CCn1cc(/C=N\NC(=O)c2ccc3c(c2)c(C)c(C)n3Cc2ccccc2)c(C)n1 | -7.0 | 20.5% | 10.4µM* | . | 2.1
COc1ccc(CNC(=O)C(c2cccs2)N(Cc2ccco2)C(=O)Cc2cccs2)cc1 (stereo unspecified) | 9.6 | -6.9% | 12.6% | 13.1µM* | -0.9
C#CCNC(=O)C1=C[C@H](C(C)(C)C)C[C@H](OCc2ccc(CO)cc2)O1 | 23.5 | -4.9% | ? | ? | 8.5
CC(c1cccs1)N(C)Cc1nc(CCc2ccccc2)no1 (stereo unspecified) | 37.0* | 2.7% | ? | 85.8% | 16.7
CN(C)c1ccc(-c2nc3cnccn3c2Nc2ccc3c(c2)OCCO3)cc1 | 87.4* | 0.8% | ? | ? | 31.0*
c1cncc(-c2nc(N3CCCCCC3)c3ccccc3n2)c1 | -11.2 | -93.6% | . | 0.465µM* | -2.9
CN(C(=O)COC(=O)Cn1c(C(F)(F)F)nc2ccccc21)c1c(N)n(Cc2ccccc2)c(=O)[nH]c1=O | -38.1 | -3.4% | 28.8% | 24.7% | -4.8
CC1(C)CC(=O)C(C(=O)c2ccccc2)C(=O)C1Cl (stereo unspecified) | -4.0 | -2.1% | 1.3% | ? | -2.0
CCOc1ccc(NC(=O)CN(C)C(=O)c2cc(S(=O)(=O)N(C)C)ccc2N2CCCC2)cc1OCC | . | . | -19.5% | 10.4µM* | .
O=C(N/N=C/c1ccc([N+](=O)[O-])o1)c1ccncc1 | 4.6 | 0.0% | 6.57µM* | 1.85µM* | 8.3
Cn1ccnc1SCC(=O)c1c[nH]c2ccccc12 | 78.0* | 1.6% | 411.2% | i | 43.7*
O=C(Nc1ccccc1)N1CCC(=S)Nc2ccccc21 | -4.1 | 10.3% | -5.1% | -8.2% | 1.2
O=C1COCCN1 | 2.6 | . | . | . | -0.8
Cc1ccc(CN2CCNC(=O)C2CC(=O)N(C)C(C2CC2)C2CC2)o1 (stereo unspecified) | 26.1 | -4.8% | 13.1µM* | 31.3% | 1.9
Oc1ccc(/C=N/N=C/c2ccc(O)c(O)c2)cc1O | 21.0* | 14.8% | ? | ? | 22.6*
SMILES | Shiga toxin inh | NS1 inh | Pf growth 96h | Pf growth 48h | Cycloheximide cs
S=c1[nH]nc(-c2cc(-c3ccccc3)n[nH]2)n1/N=C/c1cccc(Cl)c1 | 10.2 | -0.5% | 20.9% | 23.9% | 1.2
COc1ccc(/C=N/NC(=S)Nc2ccccc2)cc1 | 74.9* | 6.9% | 193.3% | ? | 55.3*
CCCN1CCN(CCCNC(=O)Cn2ncc3c4ccccc4n(C)c3c2=O)CC1 | 4.3 | -0.5% | -74.2% | -7.6% | -3.0
Cc1ccc(SCc2cn3cccnc3n2)cc1 | 56.8* | -46.7% | 99.8% | 85.2% | 40.5*
CC(/C=C/c1ccccc1)=N\Nc1ccccc1[N+](=O)[O-] | 89.4* | . | -25.9% | 97.2% | 31.9*
N#CCCN1CCCc2cc(N=Nc3ccc(C(F)(F)F)cc3)ccc21 | 60.8* | 13.4% | -24.5% | 2.1% | 43.2*
CSc1ccc(-c2sc(Nc3ccccc3)n[n+]2-c2ccccc2)cc1 | 53.2* | -0.7% | 1.85µM* | ? | 35.5*
c1ccc2c(COn3nnc4ccccc43)cccc2c1 | 87.4* | -82.6% | 93.7% | . | 54.4*
O=C(Cc1ccccc1)Nc1ccc(NC(=O)c2ccco2)cc1 | 51.2* | -27.4% | 14.8% | 30.2% | 18.0*
CCOC(=O)c1nnc(-c2ccccc2)nc1N1CC(C)OC(C)C1 (stereo unspecified) | 0.3 | 0.0% | -12.4% | ? | -6.5
